From PubChem BioAssay (NCATS)
Records with an inconclusive call do not appear. Entries that show only a call come without a potency. Values without a mark were called inactive. Active and inactive are the calls of the source. Calls come from the whole dose curve; as a rule, active = well fitted inhibition curve with a large enough effect; inconclusive = small, poorly fitted or top-dose-only effect; inactive = no such curve, though single readings can be large or run the other way.

Assay: Primary qHTS for inhibitors of nuclear receptor binding SET domain protein 2 (NSD2) in an RCH-ACV wild type WT cells (2C) (AID 1645877); note: nearly all actives have a fitted effect of over 70% in size
Conditions: RCH-ACV (leukaemia line) NSD2 WT (2C) viability, CellTiter-Glo, 72 h; series mostly up to 44.9 µM; activity change, negative = cell killing: at the top concentration
Potency is the fitted concentration of half-maximal effect.

Row | Structure (SMILES) | activity change, negative = cell killing [%] | outcome | Potency
1 | C[C@H](NCc1ccc(OCc2ccccc2F)cc1)C(N)=O | 1.09 | – | –
2 | O=C1N(CC2CCCCN2)CCN1c1ccccc1 (stereo not given) | – | inactive | –
3 | COc1cccc(-n2nc(C(=O)O)cc2-c2ccc(C3CCCCC3)c(Cl)c2)c1 | -9.21 | – | –
4 | CC1(C)C(=O)C(C)(C)c2cc(C(=O)Nc3ccc(C(=O)O)cc3)ccc21 | 3.9 | – | –
5 | COc1c(C)c(C(=O)c2ccc(N)c(C(=O)O)c2)n2ccccc12 | – | – | inactive
6 | O=C(c1ccc(F)cc1)C1CCN(CCn2c(=O)nc3n(c2=O)CCCC3)CC1 | -8.23 | – | –
7 | CCn1c2ccccc2c2cc(CNC)ccc21 | – | – | 23 µM (active)
8 | C[C@H]1CN(C[C@H](Cc2ccccc2)C(=O)NCC(=O)O)CC[C@@]1(C)c1cccc(O)c1 | – | inactive | –
9 | Cn1c(=O)cc(N2CCCC(N)C2)n(Cc2ccccc2C#N)c1=O (stereo not given) | – | inactive | –
10 | CCOC(=O)c1c(C)nn(-c2cccc([N+](=O)[O-])c2)c1C | -2.02 | – | –
11 | O=C(NCc1ccc(OC(F)(F)F)cc1)C1c2ccccc2C(=O)N1C1CCOCC1 (stereo not given) | – | inactive | –
12 | CNC(=O)COC(=O)NCCC1CCN(c2cccc(C)n2)CC1 | – | inactive | –
13 | c1ccc(C(OC2CCN(CCCc3nn[nH]n3)CC2)c2ccccc2)cc1 | – | inactive | –
14 | O=c1ccn([C@@H]2O[C@H](CO)[C@@H](O)[C@H]2O)c(=O)[nH]1 | -7.99 | – | –
15 | CCC(=O)NS(=O)(=O)c1ccc(-c2c(-c3ccccc3)noc2C)cc1 | – | – | inactive
